Compounds without any hit were thinned out: in the full panel of roughly 83,000, 20% have a hit.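 Note: values are percent growth. 100 is the growth of untreated cells, values between 100 and 0 indicate rising inhibition; between -100 and 0 indicates cell death.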 A number with no mark means an inactive call. The source made the active and inactive calls. How the source made its calls: active means growth percent below 10; inactive means the rest.
Experiments:
Assay in all cases: NCI-60 one-dose screen, 48 h (100 = growth as untreated, 0 = no growth, -100 = all killed)
Details in all cases: 10 µM unless noted
[1] = system: EKVX NSCLC
[2] = system: SN12C renal
[3] = system: UO-31 renal
[4] = system: TK-10 renal
[5] = system: ACHN renal
[6] = system: CAKI-1 renal
[7] = system: CCRF-CEM leukemia
[8] = system: MOLT-4 leukemia
[9] = system: SR leukemia
[10] = system: A498 renal

Compound `Cc1nc2cc(NC(=O)CN3CCN(CCN4C(=O)c5cccc6cccc(c56)C4=O)CC3)ccc2s1` has a growth [1] of 69.9%, a growth [2] of 39.8% and a growth [3] of 53.6%. For the same compound, the growth [4] was 87.9%, the growth [5] was 33.9% and the growth [6] was 72.9%. For the same compound, the growth [7] was 31.7%, the growth [8] was 9.64% (active) and the growth [9] was 22%.

Work on `O=C(NN(C(=O)c1ccccc1)c1cccs1)c1ccccc1` yielded a growth [1] of 112%, a growth [2] of 97.1% and a growth [3] of 66.1%. It also gave a growth [4] of 91.7%, a growth [5] of 104% and a growth [6] of 110%. For the same compound, the growth [7] was 93.8%, the growth [8] was 107% and the growth [9] was 100%.

With `COc1ccc2nc(-c3ccc(-n4cncc4-c4ccc(OC)c(N)c4)cc3)sc2c1` the growth [1] was 109%, the growth [2] was 111% and the growth [3] was 70.1%. It also gave a growth [4] of 114%, a growth [5] of 103% and a growth [6] of 106%. The growth [7] was 95.6%, the growth [8] was 66.3% and the growth [9] was 69.3%.

With `O=C1C[C@@H]2/C(=C(O)\C=C\c3ccccc3)C(=O)C=C[C@@H]2O1` the growth [1] was 25.6%, the growth [2] was -21.8% (active) and the growth [3] was -85.9% (active). For the same compound, the growth [4] was 3.39% (active), the growth [5] was -17.7% (active) and the growth [6] was -54% (active). The growth [7] was 12.5%, the growth [8] was 6.97% (active) and the growth [9] was 10.2%.

`Nc1ccc2c(c1)/C(=N/O)c1cc([N+](=O)[O-])ccc1-2` was tested, and the growth [1] was 85.9%, the growth [2] was 86.2% and the growth [3] was 21.7%. For the same compound, the growth [4] was 57.6%, the growth [5] was 58.7% and the growth [6] was 46.6%. For the same compound, the growth [7] was 25%, the growth [8] was 25.6% and the growth [9] was 9.6% (active).

For `CCCCSc1cc(C)nc(N)n1`, the growth [1] was 97.2%, the growth [2] was 92.1% and the growth [3] was 45.5%. The growth [4] was 93.8%, the growth [5] was 96.9% and the growth [6] was 97.6%. The growth [10] was 92.8%, the growth [8] was 102% and the growth [9] was 98%.

Compound `C=C(C)[C@H]1CC/C(C)=C/CC[C@]2(C)O[C@H]2CC/C(COC(C)=O)=C\C1=O` has a growth [1] of 44.3%, a growth [2] of 104% and a growth [3] of 69.4%. The growth [4] was 117%, the growth [5] was 98.9% and the growth [10] was 91.1%. For the same compound, the growth [7] was 103%, the growth [8] was 90.2% and the growth [9] was 56.7%.

Compound `CCOC(=O)C1C(=O)OC2CCCCC21` (stereo unspecified) has a growth [1] of 120%, a growth [2] of 102% and a growth [3] of 79.6%. It also gave a growth [4] of 122%, a growth [5] of 102% and a growth [6] of 96.1%. The growth [7] was 106%, the growth [8] was 89% and the growth [9] was 88%.

Compound `COc1ccc(C2CC(c3ccc(OC)c(OC)c3)=NN2C(=O)c2cc(OC)c(OC)c(OC)c2)cc1` (stereo unspecified) has a growth [1] of 48.2%, a growth [2] of 41.5% and a growth [3] of 21.1%. For the same compound, the growth [4] was 18.4%, the growth [5] was 48.7% and the growth [6] was 12.1%. For the same compound, the growth [7] was 24.3%, the growth [8] was 47.1% and the growth [9] was 20.6%.

Compound `Clc1ccc(-n2cnc3c(Cl)ncnc32)cc1Cl` has a growth [1] of 88.5%, a growth [2] of 100% and a growth [3] of 114%. For the same compound, the growth [4] was 89.3%, the growth [5] was 95.7% and the growth [6] was 28.4%. For the same compound, the growth [8] was 82.6% and the growth [9] was 19.5%.

Work on `CN1C(=O)/C(=C/c2nc(-c3cccc(F)c3)n3ccccc23)c2ccccc21` yielded a growth [1] of 79%, a growth [2] of 85.9% and a growth [3] of 89.8%. The growth [4] was 61.7%, the growth [5] was 39.9% and the growth [6] was 68%. For the same compound, the growth [7] was 88.9%, the growth [8] was 71.6% and the growth [9] was 60.5%.

`CC[N+](CC)(CCOCCOCC[N+](CC)(CC)Cc1ccc([N+](=O)[O-])cc1)Cc1ccc([N+](=O)[O-])cc1` gave a growth [1] of 101%, a growth [2] of 94.2% and a growth [3] of 68.5%. For the same compound, the growth [4] was 95%, the growth [5] was 102% and the growth [6] was 93.7%. It also gave a growth [7] of 102%, a growth [8] of 84.8% and a growth [9] of 107%.

Work on `COc1cc(/C=C/C(=O)Nc2cccnc2Nc2cc(OC)c(OC)c(OC)c2)cc(OC)c1OC` yielded a growth [1] of 92%, a growth [2] of 76.1% and a growth [3] of 89.8%. For the same compound, the growth [4] was 116%, the growth [5] was 96.5% and the growth [6] was 82.3%. The growth [8] was 94.1% and the growth [9] was 92.5%.

In the case of `COc1ccc2nc3cc(Cl)ccc3c(Nc3cc(C(C)C)c(O)cc3C)c2c1`, the growth [1] is reported as 25%, the growth [2] is reported as 54.9% and the growth [3] is reported as -6.15% (active). It also gave a growth [4] of 15.7%, a growth [5] of 61.6% and a growth [10] of 60.2%. For the same compound, the growth [7] was -25.9% (active), the growth [8] was 18% and the growth [9] was 16.9%.

`CCCn1cnc2c1c(=O)n(CCCCC(C)=O)c(=O)n2C` was tested, and the growth [1] was 108%, the growth [2] was 124% and the growth [3] was 80.9%. For the same compound, the growth [4] was 114%, the growth [5] was 101% and the growth [6] was 103%. The growth [7] was 109%, the growth [8] was 92% and the growth [9] was 87.5%.

`CCc1ccc(CCN2C(=O)c3ccccc3C2=O)nc1` showed a growth [1] of 91%, a growth [2] of 103% and a growth [3] of 137%. It also gave a growth [4] of 126%, a growth [5] of 105% and a growth [10] of 120%. For the same compound, the growth [7] was 108%, the growth [8] was 109% and the growth [9] was 104%.

With `COc1ccc(/C(=C2\O[C@@H]([C@H](O)CO)[C@H]3OC(C)(C)O[C@@H]23)c2cc(OC)c(OC)c(OC)c2)cc1O` the growth [1] was 97%, the growth [2] was 95.6% and the growth [3] was 90.1%. For the same compound, the growth [4] was 106%, the growth [5] was 78.5% and the growth [6] was 105%. The growth [7] was 95.3%, the growth [8] was 78.1% and the growth [9] was -13% (active).

For `COC(=O)CC1=C(C)/C(=C/c2[nH]c(-c3ccc[nH]3)cc2OC)N=C1C`, the growth [1] was 27.9%, the growth [2] was 21.4% and the growth [3] was -68.9% (active). The growth [4] was 6.46% (active), the growth [5] was -13.4% (active) and the growth [6] was 8.04% (active). The growth [10] was -5.38% (active), the growth [8] was -49% (active) and the growth [9] was -47.8% (active).

`CCOC(=O)c1c2c(c(C)n1Cc1ccccc1)-c1nc(N)ncc1CC2` showed a growth [1] of 88.9%, a growth [2] of 102% and a growth [3] of 79.7%. For the same compound, the growth [4] was 103%, the growth [5] was 92.2% and the growth [10] was 88.2%. For the same compound, the growth [7] was 93.7%, the growth [8] was 95.7% and the growth [9] was 86.2%.

In the case of `O=C(/C=C/c1ccccc1)CC(c1ccccc1)N1CCOCC1` (stereo unspecified), the growth [1] is reported as 117%, the growth [2] is reported as 94.5% and the growth [3] is reported as 61.3%. The growth [4] was 77%, the growth [5] was 87.8% and the growth [6] was 103%. For the same compound, the growth [9] was -7.57% (active).

Work on `COc1ccc(-c2cncn2-c2ccc(-c3nc4cc(OC)c(OC)c(OC)c4s3)cc2)cc1N` yielded a growth [1] of 58.4%, a growth [2] of 72.4% and a growth [3] of 16.1%. The growth [4] was 83.3%, the growth [5] was 59.6% and the growth [6] was 30.4%. The growth [7] was 45.9%, the growth [8] was 40% and the growth [9] was 43.4%.

With `C/C(=N/N=C(N)N)c1ccc(Cl)cc1` the growth [1] was 87.8%, the growth [2] was 90.8% and the growth [3] was 78.2%. The growth [4] was 55.3%, the growth [5] was 96.1% and the growth [10] was 188%. For the same compound, the growth [7] was 87.9%, the growth [8] was 145% and the growth [9] was 83.3%.

In the case of `Clc1nc(Cl)c2ncn(-c3ccccc3)c2n1`, the growth [1] is reported as 73.3%, the growth [2] is reported as 82% and the growth [3] is reported as -77.3% (active). The growth [4] was 71.9%, the growth [5] was 68.6% and the growth [6] was -79.9% (active). For the same compound, the growth [7] was 80.3%, the growth [8] was 44.2% and the growth [9] was 39%.

Work on `COc1ccc(C2CC(c3ccc(OC)c(OC)c3)=NN2C(=O)c2cc(OC)c(OC)c(OC)c2)c(OC)c1` (stereo unspecified) yielded a growth [1] of 86.7%, a growth [2] of 91.3% and a growth [3] of 42.2%. The growth [4] was 87.7%, the growth [5] was 65.2% and the growth [6] was 34.6%. The growth [7] was 92.9%, the growth [8] was 106% and the growth [9] was 48.7%.

With `Cn1cnc([N+](=O)[O-])c1S(=O)(=O)Oc1ccc(Cl)cc1` the growth [1] was 102%, the growth [2] was 94.5% and the growth [3] was -82% (active). The growth [4] was 96.1%, the growth [5] was -70.8% (active) and the growth [6] was -65.1% (active). The growth [7] was -49.8% (active), the growth [8] was -0.321% (active) and the growth [9] was 25.3%.

`COc1cc(/C=C/C(=O)N2CCN(C(=O)/C=C/c3ccccc3)CC2)cc(OC)c1OC` gave a growth [1] of 121%, a growth [2] of 111% and a growth [3] of 77.7%. It also gave a growth [4] of 108%, a growth [5] of 110% and a growth [6] of 104%. The growth [7] was 100%, the growth [8] was 87.8% and the growth [9] was 78.7%.

For `CC(C)[O-].CC(C)[O-].CN(CCN(C)Cc1cc(F)cc(F)c1[O-])Cc1cc(F)cc(F)c1[O-].[Ti+4]`, the growth [1] was -8.9% (active), the growth [2] was 19.7% and the growth [3] was -14.5% (active). The growth [4] was -12.6% (active), the growth [5] was 9.76% (active) and the growth [6] was -11.1% (active). For the same compound, the growth [7] was 16.4%, the growth [8] was 8.02% (active) and the growth [9] was 1.21% (active).

`O=C1/C(=N/O)CCc2ccccc21` was tested, and the growth [1] was 88.8%, the growth [2] was 96.1% and the growth [3] was 66.4%. It also gave a growth [4] of 151%, a growth [5] of 88.9% and a growth [6] of 102%. The growth [7] was 4.19% (active) and the growth [9] was 113%.

Compound `C[N+]1(CCc2ccccc2)CCC(CCC2CC[N+](C)(CCc3ccccc3)CC2)CC1` (stereo unspecified) has a growth [1] of 97.2%, a growth [2] of 88.5% and a growth [3] of 72.7%. For the same compound, the growth [4] was 96.9%, the growth [5] was 101% and the growth [6] was 96.6%. The growth [7] was 127%, the growth [8] was 123% and the growth [9] was 120%.

From PubChem BioAssay (NCI)
